High-throughput results deposited in PubChem BioAssay by several laboratories.
This is a sample that favours compounds with a hit; in the whole collection about 2.6% have one here.
TWEAK Fn14 block – inhibitors of TWEAK-Fn14 signaling, primary screen, luciferase reporter cells, uHTS | 360,000 tested, 2% active | inhibition, % at 10 µM | TWEAK-stimulated Fn14 reporter cells, luciferase luminescence, 8 h; in the data active = inhibition above about 50%
TROY signal inh – inhibitors of TROY-driven NF-kB signaling, primary screen, Q293 LMP1-TROYcd cells, NF-kB luciferase, uHTS | Q293 LMP1-TROYcd NF-kB luciferase reporter, 4 h | 360,000 tested, 0.98% active | inhibition, % at 10 µM;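 active = compounds whose plate-normalised and pattern-corrected inhibition of the luciferase reporter signal at the single screening dose is 50% or more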
LGR2 inh – inhibitors of bursicon-induced LGR2 CRE-luciferase signal, primary screen, cell-based, HEK293, CRE-luciferase reporter, bursicon stimulation; Drosophila bursicon receptor LGR2 (rickets); bursicon-stimulated, 4 h; inhibition, % at 9.99 µM; 380,000 tested, 0.35% active; AID 720647, 2013;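 active = drop in luminescence signal, shown as inhibition above about 50% in the replicate tests, limit read from the data, passing the limit was not always enough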;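 note: agonist challenge used bursicon conditioned medium at about half maximal strength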
KKLEB tox – cytotoxicity in KKLEB CF airway cells, primary screen, cytotoxicity control for CF NF-kB inhibitor project, cell-based, uHTS, fluorescence assay plates. KKLEB CF airway cells viability, ATPlite luminescence, overnight; active compounds read low; cells stimulated with P. aeruginosa culture filtrate. activity change (cytotoxicity), % at 5 µM. 360,000 tested, 0.36% active;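 active = corrected activity change at or below -50% at 5 µM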
CF NFkB block – inhibitors of PAF-induced NF-kB signaling, primary screen, cell-based, GFP fluorescence, uHTS; KKLEB NF-kB-GFP reporter, GFP fluorescence overnight; 360,000 tested, 0.86% active; inhibition, % at 5 µM;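 active = at least 50% inhibition at 5 µM, scaled per plate between neutral and stimulator controls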;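 note: PAF is a Pseudomonas aeruginosa culture filtrate used as stimulus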
EWS-Fli block – EWS/Fli-driven NR0B1 reporter inhibitors, primary screen, A673 cells, NR0B1 luciferase, luminescence, MLPCN library; viability-normalised; inhibition, % at 12.6 µM; 350,000 tested, 0.67% active;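 active = mean inhibition of at least 50% after viability correction, with every replicate also passing that limit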;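 note: firefly luciferase signal divided by Alamar Blue viability fluorescence both relative to DMSO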
Hits are given with their value; i = inactive; nt = no result shown; ! = not confirmed by another sample.

SMILES	TWEAK Fn14 block	TROY signal inh	LGR2 inh	KKLEB tox	CF NFkB block	EWS-Fli block
CCC(C)NC(=O)c1nc2c(nnn2Cc2ccccc2Cl)c(=O)[nH]1 (stereo unspecified)	i	i	i	i	i	i
CCOC(=O)[C@]12CCC=C1N(Cc1cccc3ccccc13)C(=O)[C@H](CC(=O)NCc1ccc(OC)c(OC)c1)C2	61	i	i	nt	nt	i
Cc1ccc(S(=O)(=O)N2C[C@@H]3CCCC[C@@H]3[C@@H](C)[C@H]2c2cn(Cc3ccccc3)c3ncccc23)cc1	i	i	i	i	i	i
CO[C@@H]1CN(C)C(=O)c2ccc(NC(C)=O)cc2OC[C@H](C)N(C(=O)c2ccccc2)C[C@H]1C	nt	nt	i	nt	nt	i
COc1ccc(Nc2nc(N)c(C(=O)c3ccc(OC)cc3)s2)cc1	i	i	i	i	52.9	i
C/C=C/c1ccc2c(c1)O[C@H](CN(C)C(=O)c1ccccc1F)[C@@H](C)CN([C@H](C)CO)S2(=O)=O	nt	nt	i	nt	nt	i
COc1ccc(OCC(=O)NNc2c3ccccc3nc3ccccc23)cc1	57	i	nt	i	i	nt
CC(C)c1ccc(-c2csc3ncnc(N4CCN(C)CC4)c23)cc1	51.0	i	i	i	i	i
COc1ccc(C[C@@H]2CCn3cc(nn3)COC[C@@H](c3ccccc3)NC2=O)cc1	nt	nt	i	nt	nt	i
Cc1c2cnn(CC(=O)N3CCOCC3)c(=O)c2c(C)n1Cc1ccc(F)cc1	i	i	i	i	i	i
CC(=O)C1=C(O)C(=O)N(CCC(=O)O)C1c1ccc(Cl)cc1Cl (stereo unspecified)	i	i	i	i	i	i
O=C(C1CCCC1)N1CCCCN2[C@H](CO)[C@@H](c3ccc(-c4ccncc4)cc3)[C@H]2C1	nt	nt	nt	nt	nt	i
Cn1c(=N)n(CC(=O)c2ccc(Br)s2)c2ccccc21	i	i	nt	i	i	nt
O=C1NC(=O)/C(=C/c2ccccc2OCc2ccccc2)S1	i	55	i	i	i	i
CCOc1ccc(C(=O)Nc2cc(-c3nc4ccccc4[nH]3)ccc2Cl)cc1[N+](=O)[O-]	i	i	i	-53	i	i
Cc1ccc(C2=C/C(=C/c3cccs3)C(=O)O2)cc1	53	i	i	i	i	nt
Clc1cccc(Cl)c1/C=C/c1nc2ccccc2[nH]1	i	i	nt	i	i	nt
c1ccc(CCNc2ccnc3cc4ccccc4cc23)cc1	i	i	107	i	i	i
CN(C)c1ccc(N=C/C=C2/N(C)c3ccccc3C2(C)C)cc1	61	i	i	i	i	i
C/C=C/c1ccc([C@H]2[C@H](CO)N3C(=O)CN(Cc4ccc(C(=O)OC)cc4)C[C@@H]23)cc1	nt	nt	i	nt	nt	i
COc1ccc(NS(=O)(=O)c2cc([N+](=O)[O-])ccc2N/N=C\c2c(C)[nH]c3ccccc23)cc1	i	i	i	i	i	nt
CC(/C=C1\SC(=O)N(CCCC(=O)O)C1=O)=C\c1ccccc1	104.2	87.0	i	i	i	nt
Cc1cccc(NC(=O)c2cnc3ccccn3c2=O)c1	80.5	i	nt	i	i	58.3
COc1ccc(Nc2ccnc3ccccc23)cc1	i	i	nt	i	i	nt
CC(=O)Nc1ccc(NC(=O)c2cc([N+](=O)[O-])cc([N+](=O)[O-])c2)cc1	i	i	i	i	i	i
SMILES	TWEAK Fn14 block	TROY signal inh	LGR2 inh	KKLEB tox	CF NFkB block	EWS-Fli block
CCOC(=O)N1CCN(S(=O)(=O)c2ccc(C(=O)Nc3nnc(C4CC4)o3)cc2)CC1	i	i	i	i	i	nt
N#C/C(=N\Nc1ccc(S(=O)(=O)N2CCCCCC2)cc1)C(N)=S	68	i	i	i	i	i
O=C(CNC(=O)c1ccccc1)N/N=C/C=C/c1ccccc1	i	i	i	i	i	nt
COc1cccc(C(=O)c2sc(NC(C)C)nc2N)c1	i	i	nt	i	77.7	nt
C[C@@H]1CCCCO[C@H](CN(C)Cc2ccc(C(F)(F)F)cc2)[C@@H](C)CN([C@@H](C)CO)C(=O)c2cc(NC(=O)Nc3ccccc3)ccc2O1	nt	nt	i	nt	nt	69
CCCN1C[C@@H](C)[C@H](OC)CN(C)C(=O)c2cc(NC(=O)Nc3ccccc3F)ccc2OC[C@@H]1C	nt	nt	i	nt	nt	i
CNC[C@@H]1Oc2ccc(NS(=O)(=O)c3cn(C)cn3)cc2CC(=O)N([C@@H](C)CO)C[C@@H]1C	nt	nt	i	nt	nt	i
C[C@H]1CN([C@@H](C)CO)C(=O)CCCn2nncc2CO[C@@H]1CN(C)C(=O)Nc1cccc2ccccc12	53.3	i	i	i	i	i
COc1ccc(CCC(=O)NNC(=S)NCc2ccc(F)cc2)cc1	i	i	i	i	i	i
C[C@@H]1CN([C@@H](C)CO)C(=O)c2cc(NC(=O)C3CC3)ccc2O[C@@H]1CN(C)Cc1ccc(Cl)c(Cl)c1	i	i	i	i	i	57!
C[C@@H]1CN([C@@H](C)CO)C(=O)CCCn2cc(nn2)CO[C@H]1CN(C)Cc1ccccc1C(=O)O	nt	nt	i	nt	nt	i
COCC#Cc1ccc([C@H]2[C@@H](CO)N3C(=O)CN(C(=O)C4CC4)C[C@@H]23)cc1	nt	nt	i	nt	nt	i
O=C1CSc2ccc(C(=O)Nc3cccc(S(=O)(=O)Nc4ccc(Br)cc4)c3)cc2N1	97.8	82.4	i	i	i	i
C[C@H]1CN([C@@H](C)CO)C(=O)c2cc(-c3ccccc3F)cnc2O[C@@H]1CN(C)Cc1cccc(C(=O)O)c1	nt	nt	i	nt	nt	i
O=C(Nc1ccc(N2CCN(C(=O)c3ccco3)CC2)c(Cl)c1)c1cc2ccccc2o1	97	72	nt	i	i	nt
COc1ccc([C@H]2C[C@H](O)[C@@H](n3cc(-c4ccc(F)cc4)nn3)CN2Cc2cccs2)cc1	i	i	i	i	i	56.4
CCC(C(=O)N1CCc2ccccc2C1)n1nc(C)n2c(cc3occc32)c1=O (stereo unspecified)	81	nt	nt	i	i	nt
COc1cc2c(cc1OC)C(c1cc(Br)ccc1F)N(C(=O)CCl)CC2 (stereo unspecified)	i	i	i	-68	105	58
CN(C)c1ccc(NC(=S)c2ccccn2)cc1	99.0	81.4	98.7	-55.1	i	86.2
C[C@H]1CN([C@@H](C)CO)C(=O)c2cc(NC(=O)Cc3cn(C)c4ccccc34)ccc2O[C@H]1CN(C)C(=O)Nc1cccc2ccccc12	nt	nt	i	nt	nt	i
O=C(CC(F)(F)F)N1C[C@@H]2[C@H](c3ccccc31)[C@H](CO)N2C(=O)Cc1cccnc1	nt	nt	i	nt	nt	i
CCSCc1nnc(SCC(=O)c2ccc(OC)cc2)n1C	84.0	nt	nt	i	i	nt
O=C(Nc1ccc(Br)cc1)c1cccc(S(=O)(=O)Nc2ccccn2)c1	i	i	i	i	i	nt
C[C@@H]1CCCCO[C@H](CN(C)C(=O)Nc2ccc(F)cc2)[C@@H](C)CN([C@@H](C)CO)C(=O)c2cc(NS(=O)(=O)c3cccs3)ccc2O1	nt	nt	i	nt	nt	i
NS(=O)(=O)c1ccc(Sc2nc3ccccc3s2)c([N+](=O)[O-])c1	84	i	nt	-53	82	i
O=C(C[C@@H]1CC[C@@H]2[C@H](COC[C@H](O)CN2CC2CCCC2)O1)NCc1ccc(Cl)cc1	nt	nt	i	nt	nt	i
